# Assay results taken from PubChem BioAssay (NCATS).
# Results filed as inconclusive are left out. The source made the active and inactive calls. Calls follow the shape of the dose curve; as a rule, active = well fitted cell-killing curve with a large enough effect; inconclusive = small, poorly fitted or top-dose-only effect, or effect the other way; inactive = no such curve, though single readings can be large or run the other way.
# Test: Quantitative High-Throughput drug screen in 47 multiple myeloma cell lines against the NCATS MIPE library collection: MMM1_PLB cell viability assay (AID 1918976); also: nearly all actives have a fitted effect of over 35% in size
# Settings: MMM1 myeloma cells viability, CellTiter-Glo, 48 h; series mostly up to 45.8 µM
# Summary of the method: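 Viability after 48 h drug exposure was measured as ATP-dependent luminescence. Cells, 500 per well, sat at 37 °C under 5% CO2; DMSO wells set 100%, media-only wells 0%.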
# Potency is read from the fitted curve at half-maximal effect.
row,SMILES,Potency
1,CCCCC(C=O)NC(=O)C(CC(C)C)NC(=O)OCc1ccccc1 (stereo unspecified),6.62 µM (active)
2,Oc1ccc(C=Cc2cc(O)cc(O)c2)cc1,16.6 µM (active)
3,Cc1ccc(NC(=O)c2ccc(CN3CCN(C)CC3)cc2)cc1Nc1nc(-c2cccnc2)cs1,18.7 µM (active)
4,CC(C)C[C@@H](N)[C@H](O)C(=O)N[C@H](C(=O)N[C@H](C(=O)N[C@@H](CC(=O)O)C(=O)O)C(C)C)C(C)C,1.66 µM (active)
5,CNc1nc(Nc2ccc(C(=O)N3CCOCC3)cc2OC)ncc1Cl,13.2 µM (active)
6,N[C@@H](CC(=O)N1CCn2c(nnc2C(F)(F)F)C1)Cc1cc(F)c(F)cc1F,1.87 µM (active)
7,CN(C)CCCNC(=O)c1ccc(-c2cc(O)c3ncccc3c2)cc1,11.8 µM (active)
8,COc1c(C)c2c(c(O)c1CC=C(C)CCC(=O)O)C(=O)OC2,1.18 µM (active)
9,CC=C(C(=CC)c1ccc(O)cc1)c1ccc(O)cc1,16.6 µM (active)
10,COc1ccc(CCN(C)CCCOc2ccc(S(=O)(=O)c3[nH]c4ccccc4c3C(C)C)cc2)cc1OC,9.35 µM (active)
11,O=C(O)Cc1cccc(OCCCN(Cc2cccc(C(F)(F)F)c2Cl)CC(c2ccccc2)c2ccccc2)c1,6.62 µM (active)
12,O=C(CCCN1CCN(c2ccc(F)cc2)CC1)NC1c2ccccc2CSc2ccccc21 (stereo unspecified),5.9 µM (active)
13,Cc1ccc(S(=O)(=O)Nc2nc3ccccc3nc2Nc2ccc3nsnc3c2)cc1,3.63 µM (active)
14,CCC=CC[C@H]1C(=O)CC[C@@H]1CC(=O)OC,10.5 µM (active)
15,O=C1NC(=O)C(=Cc2ccc(-c3ccc(F)cc3O)o2)S1,2.96 µM (active)
16,C[C@]12C=CC(=O)C=C1CC[C@@H]1[C@@H]2[C@@H](O)C[C@@]2(C)[C@@H]1CC[C@]2(O)C(=O)CO,0.166 µM (active)
17,CCCCOCCOc1nc(-c2ccc(C(=O)O)c(F)c2)sc1C,inactive
18,CCn1c(-c2nonc2N)nc2cncc(CNC3CCNCC3)c21,8.33 µM (active)
19,CC(=O)OCC(=O)[C@@]1(O)CC[C@H]2[C@@H]3CCC4=CC(=O)C=C[C@]4(C)[C@@H]3[C@@H](O)C[C@@]21C,2.64 µM (active)
20,COc1cc2nccc(Oc3ccc(NC(=O)Nc4ccc(F)cc4F)c(F)c3)c2cc1OC,0.0935 µM (active)
21,CCCCCCOC(=O)N=C(N)c1ccc(NCc2nc3cc(C(=O)N(CCC(=O)OCC)c4ccccn4)ccc3n2C)cc1,14.8 µM (active)
